Test results taken from PubChem BioAssay (NCATS).
Records with an inconclusive call do not appear. Active and inactive are the calls of the source. Unless noted, calls follow the shape of the dose curve; as a rule, active = well fitted curve in the direction sought with a large enough effect; inconclusive = small, poorly fitted or top-dose-only effect, or another doubt; inactive = no such curve, though single readings can be large; an effect the other way counts as inactive or inconclusive.

Key:
[1] = AP1 Signaling Pathway (AID 357; active = well fitted curve in either direction with a large enough effect, not every such curve was filed as active;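 also: ME-180 reporter cells stimulated with EGF at its EC50 level; % is scaled to controls: 0 for no effect and ±100 for the full control effect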); conditions: ME-180 AP-1-bla reporter, EGF-induced, beta-lactamase ratio, 5 h; at 7.69 µM (top of the series) unless noted
Procedure, shortened: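 Read-out was the 460nm/530nm emission ratio (excitation 405nm) after CCF4 loading for 2.5 hours at room temperature. Cells carried an AP-1-driven beta-lactamase reporter, were stimulated with EC50 EGF plus compound for 5 hours, and AC50 values came from titrations.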

[2] = molecular target: Cytochrome P450 1A2 (Homo sapiens) (UniProt P05177); test: p450-cyp1a2 (AID 410; calls by dose curve; also: potency is read from the fitted curve at half-maximal effect;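 as to activity change, negative = inhibition: -100% = full effect of reference inhibitor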)
Procedure, shortened: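 Read-out is luminescence from luciferin produced by CYP1A2 demethylation of Luciferin-ME (100uM, at Km). Detection reagent stopped the 60 min NADPH-dependent reaction; signals were normalized to 57 uM furafylline.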

[3] = NFAT Signaling Pathway (AID 444; active = well fitted curve in either direction with a large enough effect, not every such curve was filed as active;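 also: carbachol stimulus at about its EC50 of 1 µM final; % is scaled to controls: 0 for no effect and ±100 for the full control effect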); conditions: Jurkat NFAT-bla M1, carbachol, beta-lactamase ratio, 5 h; at 7.69 µM (top of the series) unless noted
Procedure, shortened: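 Jurkat cells with NFAT-driven β-lactamase reporter and co-expressed M1 receptor, stimulated with carbachol (final 1 uM, ~EC50), compound titration, 5 h at 37 °C. CCF4 loaded 1 h at RT; 460/530 nm ratio gave %activity and AC50.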

[4] = Stat Signaling Pathway (AID 446; active = well fitted curve in either direction with a large enough effect, not every such curve was filed as active;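 also: ME-180 cervical cancer cells given 40 pM IL-6 alongside compound; SIE-controlled beta-lactamase reporter measured as 460/530 nm FRET emission ratio; % is scaled to controls: 0 for no effect and ±100 for the full control effect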); conditions: ME-180 (cervical carcinoma) SIE beta-lactamase reporter, IL-6 stimulated, 5 h; at 7.69 µM (top of the series) unless noted
Procedure, shortened: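 Emission at 460 and 530 nm (excitation 405 nm) reports SIE-controlled beta-lactamase in ME-180 cells. Cells received compound with 40 pM IL-6 for 5 hrs at 37 C; data scaled between 300 pM IL-6 and 125 nM JAK-inhibitor controls.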

[5] = molecular target: Glucocorticoid receptor (Homo sapiens) (UniProt P04150); test: GR-GFP Redistribution (AID 450;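 active = compounds whose dose series gives a full or clear partial fitted curve of increased nuclear translocation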; also: potency is read from the fitted curve at half-maximal effect); conditions: U2OS GR-GFP nuclear translocation, laser cytometry, 2 h
[6] = molecular target: Glucocorticoid receptor (Homo sapiens) (UniProt P04150); test: GR-EFC Redistribution (AID 451; calls by dose curve; also: potency is read from the fitted curve at half-maximal effect); conditions: CHO-K1 GR-EFC translocation, beta-gal luminescence, 2 h
Procedure, shortened: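 CHO-K1 cells expressing nuclear EA and GR-ED fragments of b-gal; compounds titrated up to 46 uM final, 2 h at 37 C. GR nuclear translocation read as complemented b-gal luminescence after 1 h RT detection.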

[7] = molecular target: Mitogen-activated protein kinase 10 (Mus musculus) (UniProt Q61831); test: JNK3 AlphaScreen Assay (AID 530; active = well fitted curve in either direction with a large enough effect, not every such curve was filed as active;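 also: kinase came from lysate of stimulated human HepG2 cells; signal reports phosphorylation of biotinylated GST-cJun 1-79 at Ser73 with 10 µM ATP; % is scaled to controls: 0 for no effect and ±100 for the full control effect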)
Procedure, shortened: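 HepG2 lysate (IL-1b/TNFa pre-activated) + biotin-GST-cJun 1-79 + anti-pSer73 cJun; cpd titration, 15 min RT; ATP 10 uM start; Tris pH 7.6, MgCl2, DTT, vanadate; beads in EDTA buffer; AlphaScreen.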

[8] = molecular target: 3',5'-cyclic-AMP phosphodiesterase 4B (Homo sapiens) (UniProt Q07343); test: qHTS Assay for Inhibitors of PDE-IV (AID 607; active = well fitted activation curve with a large enough effect in the main read-out, with a control signal flat, not every such curve was filed as active; also: % of control where 0% means no effect)
Procedure, shortened: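 The readout is membrane depolarisation from a cAMP-sensing CNG channel, detected with a potential dye at ex 535/em 590. Cells were HEK293-derived (endogenous PDE-IV) at 1000 cells/well, titrated up to 22.9 uM final.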

[9] = molecular target: Cytochrome P450 3A4 (Homo sapiens) (UniProt P08684); test: qHTS Assay for Activators of Cytochrome P450 3A4 (AID 885); also: nearly all actives have a fitted effect of over 65% in size
Procedure, shortened: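 Activators are scored by enhanced luminescence from CYP3A4 conversion of luciferin-PPXE (25uM, equal to KM) to luciferin, after 60 min at RT with an NADPH-regenerating system.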

[10] = qHTS Assay for Lipid Storage Modulators (AID 1519; calls by dose curve); conditions: Drosophila S3 cells, BODIPY lipid droplet/cell ratio, laser cytometry, cells loaded with oleic acid; for activity change, negative = inhibition: at 57.5 µM (top of the series)
Procedure, shortened: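 Cells seeded at 5,000 per well were treated with compounds over a concentration series and loaded with oleic acid (400 uM, as added). Lipid droplet fluorescence (488 nm excitation, 500-530 nm channel) was read by laser-scanning cytometry and normalized to 20 uM Triacsin C.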

[11] = molecular target: Dual specificity protein kinase CLK4 (Homo sapiens) (UniProt Q9HAZ1); test: qHTS Assay for Inhibitors of CDC-like Kinase 4 (Kinase-Glo Assay) (AID 1770); also: nearly all actives have a fitted effect of over 65% in size; also: potency is read from the fitted curve at half-maximal effect
Procedure, shortened: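 Luminescent ATP-depletion read-out (Kinase-Glo) after 4.5 h room-temperature reaction of Clk4 (25 nM final) with RS peptide (100 uM) and ATP (1 uM), pH 7.5 Tris buffer with MgCl2 and DTT.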

[12] = molecular target: Dual specificity protein kinase CLK4 (Homo sapiens) (UniProt Q9HAZ1); test: qHTS Assay for Inhibitors of CDC-like Kinase 4 (ADP-Glo Assay) (AID 1771); also: nearly all actives have a fitted effect of over 70% in size; also: potency is read from the fitted curve at half-maximal effect
Procedure, shortened: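 In this ADP-Glo format, 1 uM ATP and 100 uM RS peptide served as substrates for 25 nM Clk4 in Mg2+/EGTA/DTT/Triton buffer; reactions ran 1 hr at room temperature before luminescent ADP quantification.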

[13] = molecular target: Dual specificity protein kinase CLK4 (Homo sapiens) (UniProt Q9HAZ1); test: qHTS Assay for Inhibitors of CDC-like Kinase 4 (ADP-FP Assay) (AID 1795); also: nearly all actives have a fitted effect of over 60% in size; also: potency is read from the fitted curve at half-maximal effect
Procedure, shortened: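 Kinase activity was measured as ADP production using Transcreener orange tracer (4 nM) and ADP antibody (1 ug/mL) fluorescence polarization, with ADP calculated from a calibration curve. The 1 h reaction contained 6.25 nM Clk4, 1 uM ATP and 100 uM RS peptide at pH 7.5 with Mg2+.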

[14] = molecular target: Ubiquitin carboxyl-terminal hydrolase 1 (Homo sapiens) (UniProt O94782); test: Inhibitors of USP1/UAF1: Pilot qHTS (AID 504865);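 also: rhodamine fluorescence freed from ubiquitin-rhodamine substrate followed over time; top concentration of the series differs between compounds; % is scaled to controls: 0 for no effect and ±100 for the full control effect; nearly all actives have a fitted effect of over 35% in size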
Procedure, shortened: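 Deubiquitinase activity followed as kinetic rhodamine fluorescence release from 150 nM Ub-Rho. 1 nM USP1/UAF1 with compound, after 15 min room-temperature preincubation, in HEPES pH 7.8 buffer containing TCEP, EDTA, BSA and Tween-20.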

[15] = Primary qHTS for small molecule stabilizers of the endoplasmic reticulum resident proteome: Secreted ER Calcium Modulated Protein (SERCaMP) assay (AID 1508630); also: % is scaled to controls: 0 for no effect and ±100 for the full control effect
Procedure, shortened: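 The SH-SY5Y reporter protocol was run at 3 concentrations up to 38.3 uM (primary) or 11 concentrations (follow-up): 16 h compound, 100 nM thapsigargin for 4 h, then extracellular luciferase luminescence.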

[16] = molecular target: Lysosomal acid glucosylceramidase (Homo sapiens) (UniProt P04062); test: Glucocerebrosidase-p2 (AID 348; in the data active = potency below about 10 µM; also: potency is read from the fitted curve at half-maximal effect); conditions: purified GBA, blue fluorogenic substrate, 40 min
Procedure, shortened: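 Normal human glucocerebrosidase (0.2 nM) with blue fluorogenic substrate (80 uM final) in citrate/phosphate pH 5.9 with 10mM sodium taurocholate, 0.01% tween-20; 40 min RT, NaOH/glycine stop; fluorescence Ex 365/Em 440; AC50 from a titration from 0.6 nM upwards.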

[17] = molecular target: Cytochrome P450 3A4 (Homo sapiens) (UniProt P08684); test: qHTS Assay for Inhibitors and Substrates of Cytochrome P450 3A4 (AID 884); also: potency is read from the fitted curve at half-maximal effect; nearly all actives have a fitted effect of over 50% in size
Procedure, shortened: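 Luminescent readout of luciferin produced by CYP3A4 (20 nM) dealkylation of Luciferin-PPXE, 25 uM (its KM). NADPH-driven reaction ran 60 min at RT after 10 min compound preincubation; data scaled to 57 uM ketoconazole as 100% inhibition.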

[18] = molecular target: Cytochrome P450 2C19 (Homo sapiens) (UniProt P33261); test: qHTS Assay for Inhibitors and Substrates of Cytochrome P450 2C19 (AID 899); also: potency is read from the fitted curve at half-maximal effect; nearly all actives have a fitted effect of over 60% in size
Procedure, shortened: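 5 nM human CYP2C19 with 10uM Luciferin-H EGE (at KM) in 50mM KPO4, compound preincubated 10 min at 37C, then NADPH regeneration for 60 min at 37C. Luciferin read by luminescence after detection reagent; normalized to 57uM ketoconazole as full inhibition.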

[19] = measured here: cell count channel max response
[20] = measured here: lipid channel max response

Chain of Glucocorticoid receptor (Homo sapiens) (P04150 whole entry, looked up, the tested form may be a part): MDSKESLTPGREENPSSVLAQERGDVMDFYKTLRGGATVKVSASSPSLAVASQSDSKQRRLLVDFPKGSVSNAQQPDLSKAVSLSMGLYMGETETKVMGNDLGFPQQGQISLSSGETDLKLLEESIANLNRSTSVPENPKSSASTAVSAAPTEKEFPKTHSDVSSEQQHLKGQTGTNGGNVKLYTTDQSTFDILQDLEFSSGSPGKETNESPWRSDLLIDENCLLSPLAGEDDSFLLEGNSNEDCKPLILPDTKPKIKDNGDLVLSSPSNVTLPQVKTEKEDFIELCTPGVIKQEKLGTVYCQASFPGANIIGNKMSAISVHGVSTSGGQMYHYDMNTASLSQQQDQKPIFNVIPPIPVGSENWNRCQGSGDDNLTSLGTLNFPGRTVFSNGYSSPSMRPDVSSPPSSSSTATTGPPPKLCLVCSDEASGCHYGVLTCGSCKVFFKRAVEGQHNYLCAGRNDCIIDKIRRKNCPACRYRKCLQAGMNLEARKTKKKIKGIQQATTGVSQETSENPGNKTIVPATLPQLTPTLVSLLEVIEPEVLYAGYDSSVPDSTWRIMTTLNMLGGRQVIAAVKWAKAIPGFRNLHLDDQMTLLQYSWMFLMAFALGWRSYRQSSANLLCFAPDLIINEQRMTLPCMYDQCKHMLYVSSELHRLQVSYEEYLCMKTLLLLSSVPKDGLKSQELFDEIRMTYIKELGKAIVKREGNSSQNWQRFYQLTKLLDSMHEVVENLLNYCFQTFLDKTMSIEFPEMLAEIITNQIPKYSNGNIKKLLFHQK
Chain of 3',5'-cyclic-AMP phosphodiesterase 4B (Homo sapiens) (Q07343 whole entry, looked up): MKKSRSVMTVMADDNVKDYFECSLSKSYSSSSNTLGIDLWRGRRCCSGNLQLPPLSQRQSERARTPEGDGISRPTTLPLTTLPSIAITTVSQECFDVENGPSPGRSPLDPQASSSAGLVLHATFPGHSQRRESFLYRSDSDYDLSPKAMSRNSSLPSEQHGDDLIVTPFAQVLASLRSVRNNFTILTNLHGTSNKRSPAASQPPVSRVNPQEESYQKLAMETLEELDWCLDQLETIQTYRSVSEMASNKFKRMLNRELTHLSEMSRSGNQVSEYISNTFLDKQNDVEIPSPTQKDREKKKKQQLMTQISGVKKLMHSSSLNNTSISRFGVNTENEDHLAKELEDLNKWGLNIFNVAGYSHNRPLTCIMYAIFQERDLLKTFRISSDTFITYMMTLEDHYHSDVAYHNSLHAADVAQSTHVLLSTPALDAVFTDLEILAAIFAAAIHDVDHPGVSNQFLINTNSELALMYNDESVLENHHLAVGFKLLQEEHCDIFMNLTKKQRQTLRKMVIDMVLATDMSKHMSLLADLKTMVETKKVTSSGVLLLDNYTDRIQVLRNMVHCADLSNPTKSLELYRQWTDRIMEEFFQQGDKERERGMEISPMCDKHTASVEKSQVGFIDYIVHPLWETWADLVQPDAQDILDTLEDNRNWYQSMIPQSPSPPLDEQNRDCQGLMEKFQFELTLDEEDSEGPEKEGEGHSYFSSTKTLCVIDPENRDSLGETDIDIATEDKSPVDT
Chain of Dual specificity protein kinase CLK4 (Homo sapiens) (Q9HAZ1 whole entry, looked up): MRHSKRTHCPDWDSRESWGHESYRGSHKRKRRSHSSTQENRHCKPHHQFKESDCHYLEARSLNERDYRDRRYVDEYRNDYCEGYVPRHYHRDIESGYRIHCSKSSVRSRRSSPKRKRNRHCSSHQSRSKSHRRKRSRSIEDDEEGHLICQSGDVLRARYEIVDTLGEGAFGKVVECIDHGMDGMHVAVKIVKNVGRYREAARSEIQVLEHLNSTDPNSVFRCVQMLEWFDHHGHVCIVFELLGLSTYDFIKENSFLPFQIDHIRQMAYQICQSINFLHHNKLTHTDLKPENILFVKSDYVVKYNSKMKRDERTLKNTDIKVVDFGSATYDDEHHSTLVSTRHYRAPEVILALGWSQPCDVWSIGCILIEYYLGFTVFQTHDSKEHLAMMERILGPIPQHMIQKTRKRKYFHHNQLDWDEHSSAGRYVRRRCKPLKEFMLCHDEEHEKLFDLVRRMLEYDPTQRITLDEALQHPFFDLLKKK
Chain of Cytochrome P450 1A2 (Homo sapiens) (P05177 whole entry, looked up): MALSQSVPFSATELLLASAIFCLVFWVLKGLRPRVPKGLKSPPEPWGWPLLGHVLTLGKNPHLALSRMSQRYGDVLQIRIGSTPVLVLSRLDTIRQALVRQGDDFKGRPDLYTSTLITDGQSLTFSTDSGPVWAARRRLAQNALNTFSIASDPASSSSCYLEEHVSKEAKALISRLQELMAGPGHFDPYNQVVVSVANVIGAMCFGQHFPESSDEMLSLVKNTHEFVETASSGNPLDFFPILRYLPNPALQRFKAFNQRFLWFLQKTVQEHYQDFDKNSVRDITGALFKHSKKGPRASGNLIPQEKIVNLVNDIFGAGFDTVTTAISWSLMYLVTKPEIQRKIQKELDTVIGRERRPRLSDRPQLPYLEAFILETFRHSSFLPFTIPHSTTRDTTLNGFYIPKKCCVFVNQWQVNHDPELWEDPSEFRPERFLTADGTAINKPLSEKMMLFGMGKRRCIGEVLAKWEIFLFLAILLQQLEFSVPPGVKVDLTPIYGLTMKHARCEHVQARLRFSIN
Chain of Cytochrome P450 3A4 (Homo sapiens) (P08684 whole entry, looked up): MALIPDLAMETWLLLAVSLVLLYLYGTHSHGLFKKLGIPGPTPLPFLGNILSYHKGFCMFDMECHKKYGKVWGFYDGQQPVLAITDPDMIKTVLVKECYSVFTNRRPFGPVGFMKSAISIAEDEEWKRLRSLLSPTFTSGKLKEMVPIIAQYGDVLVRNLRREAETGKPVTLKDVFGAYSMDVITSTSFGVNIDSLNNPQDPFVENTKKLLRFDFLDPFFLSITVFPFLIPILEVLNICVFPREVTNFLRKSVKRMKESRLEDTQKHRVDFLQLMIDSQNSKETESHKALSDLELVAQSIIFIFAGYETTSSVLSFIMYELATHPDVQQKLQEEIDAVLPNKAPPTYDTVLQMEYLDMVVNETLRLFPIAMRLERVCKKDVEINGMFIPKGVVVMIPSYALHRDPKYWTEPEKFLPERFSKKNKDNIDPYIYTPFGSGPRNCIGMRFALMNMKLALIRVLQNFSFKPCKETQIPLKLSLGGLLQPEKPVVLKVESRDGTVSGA
Chain of Ubiquitin carboxyl-terminal hydrolase 1 (Homo sapiens) (O94782 whole entry, looked up): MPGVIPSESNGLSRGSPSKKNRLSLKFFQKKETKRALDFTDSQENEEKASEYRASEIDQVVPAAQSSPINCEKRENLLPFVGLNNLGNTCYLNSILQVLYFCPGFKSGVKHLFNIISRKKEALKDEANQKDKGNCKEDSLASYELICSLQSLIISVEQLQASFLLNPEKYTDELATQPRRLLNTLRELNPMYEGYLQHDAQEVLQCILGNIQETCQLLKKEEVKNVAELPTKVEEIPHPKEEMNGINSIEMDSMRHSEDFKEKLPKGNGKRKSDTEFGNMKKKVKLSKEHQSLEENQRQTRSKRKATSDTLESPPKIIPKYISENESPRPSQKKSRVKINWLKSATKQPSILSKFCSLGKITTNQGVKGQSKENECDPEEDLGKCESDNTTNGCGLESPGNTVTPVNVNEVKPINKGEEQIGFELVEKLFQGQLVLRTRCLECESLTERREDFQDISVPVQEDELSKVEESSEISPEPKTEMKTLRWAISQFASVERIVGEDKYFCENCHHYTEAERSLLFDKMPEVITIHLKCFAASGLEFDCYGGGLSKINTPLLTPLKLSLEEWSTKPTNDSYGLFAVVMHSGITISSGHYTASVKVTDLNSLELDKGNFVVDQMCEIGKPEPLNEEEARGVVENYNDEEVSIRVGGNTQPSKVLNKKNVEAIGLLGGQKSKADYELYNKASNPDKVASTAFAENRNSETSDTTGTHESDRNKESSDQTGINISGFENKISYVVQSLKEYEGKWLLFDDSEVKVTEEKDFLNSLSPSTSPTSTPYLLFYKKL
Chain of Lysosomal acid glucosylceramidase (Homo sapiens) (P04062 whole entry, looked up): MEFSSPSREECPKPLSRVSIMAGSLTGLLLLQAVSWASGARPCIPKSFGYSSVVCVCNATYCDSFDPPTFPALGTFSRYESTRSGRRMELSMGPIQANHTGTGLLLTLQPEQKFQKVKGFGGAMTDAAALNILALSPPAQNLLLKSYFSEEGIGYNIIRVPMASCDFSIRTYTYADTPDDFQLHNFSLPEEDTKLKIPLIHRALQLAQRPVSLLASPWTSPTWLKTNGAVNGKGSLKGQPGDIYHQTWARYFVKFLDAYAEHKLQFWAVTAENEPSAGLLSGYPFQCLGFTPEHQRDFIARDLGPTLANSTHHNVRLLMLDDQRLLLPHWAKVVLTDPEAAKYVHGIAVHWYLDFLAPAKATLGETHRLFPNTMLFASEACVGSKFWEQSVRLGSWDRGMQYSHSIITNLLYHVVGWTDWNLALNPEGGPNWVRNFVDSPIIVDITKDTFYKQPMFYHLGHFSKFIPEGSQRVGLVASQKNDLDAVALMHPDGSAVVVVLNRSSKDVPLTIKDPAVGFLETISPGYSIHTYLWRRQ
Chain of Cytochrome P450 2C19 (Homo sapiens) (P33261 whole entry, looked up): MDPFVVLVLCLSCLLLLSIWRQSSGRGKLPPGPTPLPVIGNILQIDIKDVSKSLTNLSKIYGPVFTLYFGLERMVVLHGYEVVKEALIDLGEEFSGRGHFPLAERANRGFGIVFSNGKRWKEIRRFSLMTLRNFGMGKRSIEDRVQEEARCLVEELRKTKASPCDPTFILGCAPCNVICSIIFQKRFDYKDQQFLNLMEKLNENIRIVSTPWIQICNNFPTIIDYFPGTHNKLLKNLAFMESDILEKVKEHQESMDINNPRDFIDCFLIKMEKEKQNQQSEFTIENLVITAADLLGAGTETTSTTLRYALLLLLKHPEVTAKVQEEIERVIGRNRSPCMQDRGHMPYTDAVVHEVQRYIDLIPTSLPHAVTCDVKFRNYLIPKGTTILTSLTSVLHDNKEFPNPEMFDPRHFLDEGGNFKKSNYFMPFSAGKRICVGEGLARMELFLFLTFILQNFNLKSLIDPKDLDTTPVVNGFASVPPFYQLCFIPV

| Structure (SMILES) | activity change, negative = inhibition [1] | Potency [2] | activity change, negative = inhibition [3] | activity, negative = inhibition [4] | Potency [5] | Potency [6] | outcome [7] | Potency [8] | Potency [9] | activity change, negative = inhibition [10] | max response [10, 19] [%] | max response [10, 20] [%] | Potency [11] | Potency [12] | Potency [13] | Potency [14] | Potency [15] | Potency [16] | Potency [17] | Potency [18] |
| --- | --- | --- | --- | --- | --- | --- | --- | --- | --- | --- | --- | --- | --- | --- | --- | --- | --- | --- | --- | --- |
| COc1ccc(Oc2ncc3nc(-c4ccc(OC)cc4)c(=O)n(C)c3n2)cc1 | -7.57% (inactive) | 3.16 µM (active) | -4.34% (inactive) | -16.5% (inactive) | > 9.22 µM (inactive) | > 46 µM (inactive) | inactive | inactive | inactive | 2.79% (inactive) | -5.13 | -2.18 | inactive | inactive | inactive | inactive | inactive | – | – | – |
| Cc1cnc(CNc2ncncc2-c2c(C)noc2C)cn1 | 5.13% (inactive) | inactive | 1.67% (inactive) | -8% (inactive) | > 46 µM (inactive) | > 46 µM (inactive) | inactive | inactive | inactive | 5.43% (inactive) | 31 | 35 | inactive | inactive | inactive | inactive | inactive | – | – | – |
| Cc1cnc(CNc2ncnc3ccc(-c4ccoc4)cc23)cn1 | -14.2% (inactive) | 12.6 µM (active) | -6.73% (inactive) | -13.1% (inactive) | > 46 µM (inactive) | > 46 µM (inactive) | inactive | inactive | inactive | 0.59% (inactive) | 20.6 | 16.4 | 0.251 µM (active) | 0.224 µM (active) | 0.224 µM (active) | inactive | inactive | – | – | – |
| COc1cccc(Nc2ncc3nc(-c4ccc(Cl)cc4)c(=O)n(C4CC4)c3n2)c1 | – | – | -4.19% (inactive) | -10.8% (inactive) | > 9.22 µM (inactive) | > 46 µM (inactive) | inactive | inactive | – | -3.5% (inactive) | -0.959 | -5.52 | inactive | inactive | inactive | inactive | inactive | > 11.4 µM (inactive) | – | – |
| Cc1ccccc1-c1cncnc1NCc1cccs1 | 1.41% (inactive) | 3.16 µM (active) | 2.62% (inactive) | 3.53% (inactive) | > 46 µM (inactive) | > 46 µM (inactive) | inactive | – | inactive | 5.75% (inactive) | 11.6 | 15.6 | inactive | inactive | inactive | inactive | inactive | – | 0.501 µM (active) | 0.794 µM (active) |
